Rows were chosen to be rich in hits. Some 0.83% of all compounds tested hit in one or more screens of this group.
NR5A2 inv ag: inverse agonists of human LRH-1 (NR5A2). O00482. HEK293T StAR-luciferase reporter, LRH-1 transfected, 24 h. inhibition, % at 3.6 µM. 0.13% of 360,000 active;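 active = inhibition above the mean inhibition of all tested compounds plus 3 SD, cut at about 73% in these data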;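 also: 0% = DMSO wells and 100% = reporter-only cells lacking LRH-1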
NCOA3 inh: inhibitors of human steroid receptor coactivator 3 (SRC3); Q9Y6Q9; inhibition, % at 3.6 µM; AID 588352; HEK293 GAL4-SRC3 luciferase reporter, luminescence; 0.17% of 360,000 active;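 active = inhibition above a per-campaign cutoff, the mean of all compounds plus 3 SD, cut at about 60% in these data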;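 also: 0% = DMSO-treated cells and 100% = gossypol-treated cells at 36 µM; higher means less SRC3-driven luciferase light from the GAL4 reporter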
NCOA1 inh: inhibits human SRC1 coactivator. 0.12% of 360,000 active. AID 588354. inhibition, % at 3.6 µM. HEK293 GAL4-SRC1 luciferase reporter, luminescence;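 active = inhibition above the campaign mean plus 3 SD, with each screening campaign given its own cutoff, cut at about 60% in these data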;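 also: 0% = DMSO treated cells and 100% = gossypol at 36 µM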
Gli-Sufu block: antagonists of Gli-Sufu signaling. Sufu-KO-LIGHT fibroblasts, Gli luciferase reporter luminescence. inhibition, % at 5 µM. 0.74% of 340,000 active. AID 588413;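 active = inhibition above about 55%, limit read from the data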;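 also: 0% = DMSO-treated cells and 100% = wells with medium but no cells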
SRC2 inh: human SRC2 (NCOA2) inhibition; Q15596; HEK293 GAL4-SRC2 luciferase reporter, luminescence; inhibition, % at 9 µM; 0.17% of 370,000 active; AID 651957;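 active = inhibition above the mean inhibition of all tested compounds plus 3 SD, set per campaign, cut at about 52% in these data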;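 also: 0% = DMSO treated cells and 100% = cells given Gossypol at 36 µM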
Gli antag conf: confirmation of Gli-SUFU pathway antagonists | shares compounds with Gli-Sufu block | Sufu-KO-LIGHT cells, Gli luciferase reporter, luminescence | inhibition, % at 5 µM | 40% of 2,500 active;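 active = mean inhibition at 5 µM reaching about 45%, limit read from the data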;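 also: plate controls were DMSO-treated cells for no effect and wells lacking cells for full effect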
SufuKO cytotox: cytotoxic in Gli-SUFU antagonist counter-screen; shares compounds with Gli-Sufu block; Sufu-KO-LIGHT cells cytotoxicity, ATP luminescence; cytotoxicity, % at 5 µM; 32% of 2,500 active;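 active = mean cytotoxicity at 5 µM above about 25%, limit read from the data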;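 also: cells exposed to compound overnight for roughly 16 to 18 hours; plate controls were DMSO wells with cells for no effect and medium without cells for full effect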
Wnt3a cs: counter-screen for Gli-SUFU antagonists: Wnt3a reporter inhibition. AID 651995. 20% of 2,500 active. shares compounds with Gli-Sufu block. inhibition, % at 6.25 µM. Wnt-LIGHT cells, Wnt3a-driven luciferase reporter, luminescence;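 active = mean inhibition above about 25%, limit read from the data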
Active calls of the source: *; . = not tested or not shown.

SMILES	NR5A2 inv ag	NCOA3 inh	NCOA1 inh	Gli-Sufu block	SRC2 inh	Gli antag conf	SufuKO cytotox	Wnt3a cs
C[C@@H]1COC(=O)[C@H](NC(=O)OCC2c3ccccc3-c3ccccc32)C/C=C\C[C@@H](CC(=O)N(CCO)Cc2ccccc2)C(=O)N1	12	-21	4	55*	.	48*	30*	-14
COc1ccc(OCC(=O)Nc2ccc3c(c2)nc(CCN2CCN(C)CC2)n3C)cc1	-5	7	-3	51	7	16	0	-10
Cc1cc(NC(=O)c2ccc(NS(=O)(=O)c3ccc(F)cc3)cc2)no1	.	.	.	.	2	.	.	.
Cn1c(/C(C#N)=C/c2cccc(O)c2)nc2ccccc21	1	-37	-22	3	-43	.	.	.
COC(=O)C1CN(Cc2cn(Cc3ccccc3)nn2)CCS(=O)(=O)N1Cc1ccc(OC)cc1 (stereo not drawn)	.	.	.	.	-7	.	.	.
COc1ccc(-c2c(C)nn3c(NC4CCCC4)cc(C)nc23)cc1OC	54	19	5	1	-8	.	.	.
Cc1cc2cc(CCNC(=O)c3ccc(Br)o3)c(=O)[nH]c2cc1C	-15	-14	-1	96*	-11	10	3	29*
COc1cc2ccc(=O)oc2c(O[C@@H]2O[C@H](CO)[C@@H](O)[C@H](O)[C@H]2O)c1O	6	8	-19	3	-25	22	6	-4
Cc1ccc(C(=O)Nc2cccc(NC(=O)c3ccc(C)c([N+](=O)[O-])c3)n2)cc1[N+](=O)[O-]	0	-2	1	3	8	.	.	.
O=C(COc1ccccc1)Nc1ccc(OC(F)(F)C(F)F)c(NC(=O)COc2ccccc2)c1	11	4	-26	61*	-5	4	2	-57
CSc1nnc(-c2ccc([N+](=O)[O-])cc2)o1	13	6	-4	93*	-7	24	0	1
COc1ccc(C2=NOC(C(=O)NCc3ccccc3)C2)cc1 (stereo not drawn)	17	15	-12	55*	.	38	54*	-31
CC[n+]1c(/C=C/N(C)c2ccccc2)oc2ccccc21	59	46	40	85*	19	87*	42*	33*
COc1ccc(N2C(=O)c3ccc(C(=O)OC(C)C)cc3C2=O)cc1	9	0	4	91*	-24	21	20	22
CC#CC[N+](C)(C)CCCCCCCCCCCC	55	34	33	88*	2	89*	31*	17
COc1ccc(Nc2nc(N)c([N+](=O)[O-])c(N3CCCC3)n2)cc1	10	-19	6	4	-25	.	.	.
CCOC(=O)C1CCCN(C2CCN(Cc3nc(Cc4ccccc4)no3)CC2)C1 (stereo not drawn)	20	12	16	50	12	23	10	-29
CC(C)c1c(C(=O)N/N=C/c2ccc3c(c2)OCO3)nnn1-c1nonc1N	-13	13	-16	-9	0	.	.	.
COc1ccc(C2CC(C(F)(F)F)n3nc(CO)c(Cl)c3N2)cc1OC (stereo not drawn)	15	1	8	92*	-1	16	16	6
CCc1nnc(NC(=O)CCC(=O)NCC2CCCO2)s1 (stereo not drawn)	5	-6	8	50	3	22	23	-14
COC(=O)[C@H](C(C)C)N(Cc1cn(Cc2ccc(C)cc2)nn1)S(=O)(=O)c1ccc(F)cc1Br	.	.	.	.	9	.	.	.
COc1ccccc1N1CCN(/N=C/c2ccc(O)c(O)c2)CC1	.	.	.	55	-3	25	1	18
COc1ccc(OC)c(CN2CCC(Cc3ccccc3)CC2)c1	-1	11	-2	25	11	.	.	.
CC1CCCCN1c1ncnc(N)c1[N+](=O)[O-] (stereo not drawn)	5	43	45	-16	43	.	.	.
CCN(CC)c1ccc(/C=N/NC(=O)c2cccc(S(=O)(=O)Nc3ccccc3OC)c2)cc1	24	-6	9	1	-5	.	.	.
SMILES	NR5A2 inv ag	NCOA3 inh	NCOA1 inh	Gli-Sufu block	SRC2 inh	Gli antag conf	SufuKO cytotox	Wnt3a cs
CC(C)OCCCNc1ncnc2c1[nH]c1ccccc12	13	7	5	64*	4	59*	40*	-31
C=CCNc1nc2c(c(=O)n(C)c(=O)n2C)n1Cc1ccc(F)cc1	4	4	-3	54	20	55*	20	26*
COC(=O)C1CN(Cc2cn(Cc3ccc(OC)cc3)nn2)CCS(=O)(=O)N1Cc1ccc(F)cc1 (stereo not drawn)	.	.	.	.	0	.	.	.
COc1ccc(NC(=O)C2CCN(S(=O)(=O)c3ccc(N4CCCC4=O)cc3)CC2)c(OC)c1	9	7	15	39	15	.	.	.
COC(=O)[C@]12C[C@H](CC(=O)NCc3cccc(C(F)(F)F)c3)C(=O)N(Cc3ccc(Cl)cc3Cl)C1=C[C@H](C1CCCC1)O[C@@H]2C	.	.	.	.	11	.	.	.
O=C(CC(c1ccccc1)c1cc(Br)ccc1O)NCCN1CCOCC1 (stereo not drawn)	22	7	1	6	0	.	.	.
CC(/C=C1\SC(=S)N(CCCC(=O)Nc2ccc(C(=O)O)cc2)C1=O)=C\c1ccccc1	-10	-12	-8	-1	-7	.	.	.
CCc1c(C)sc2nc(C(C)C)nc(SCC(=O)N3CCc4ccccc4C3)c12	.	.	.	83*	17	85*	41*	13
CCC1(OC(=O)CN(C)C)C(=O)OCc2c1cc1n(c2=O)Cc2cc3c(N)cccc3nc2-1 (stereo not drawn)	85*	69*	48	64*	.	63*	36*	-61
COc1ccc(N2C(=O)c3ccc(C(=O)Nc4cc(OC)ccc4OC)cc3C2=O)cc1	-8	0	-1	.	-2	.	.	.
CC(C)CCNC(=O)C1CCCN(S(=O)(=O)c2ccc3c(c2)CC(C)N3C(=O)C2CC2)C1 (stereo not drawn)	10	-1	14	57*	-19	32	4	-31
C=CCN1C(=O)[C@@H](CC(=O)NCC23CC4CC(CC(C4)C2)C3)[C@]2(C(=O)OCC)CCCCC/C=C/12	.	.	.	.	-10	.	.	.
CC(C)COc1cccc(C(=O)Nc2ccc(CN3CCOCC3)cc2)c1	7	8	15	51	27	16	12	3
CCCCCCCCCCOC(=O)C[N+](C)(C)C/C=C(/C)Cl	18	16	5	63*	10	69*	27*	35*
CCCCNS(=O)(=O)/C=C/c1cc(C)ccc1CNC(=O)OC(C)(C)C	.	.	.	.	19	.	.	.
CCOC(=O)c1cnc(Nc2nc3ccccc3o2)nc1CSc1ncccn1	.	.	.	-40	.	.	.	.
Cc1nn(C)c(C)c1CN(Cc1nc(CCC(C)C)no1)C(C)C	48	19	19	79*	19	73*	26*	51*

Screening data from PubChem.
